# Results from paper PMC7862700, “An all-to-all approach to the identification of sequence-specific readers for epigenetic DNA modifications on cytosine”.
# How the values were obtained:
# Assay in all cases: DAPPL (digital affinity profiling via proximity ligation, sequencing); 10 mM Tris-HCl pH 7.5, 50 mM NaCl, 1 mM DTT, 4% glycerol, room temperature, 30 min; GST-TFs on glutathione beads, 16-mer random dsDNA library, 0.1% formaldehyde crosslink after washing; high values mean tight binding
# FEV = target: T1, FEV (Homo sapiens, UniProt Q99581 1-238); conditions: protein: recombinant; tags: N-terminal GST; dsDNA, one strand shown
# T1 sequence: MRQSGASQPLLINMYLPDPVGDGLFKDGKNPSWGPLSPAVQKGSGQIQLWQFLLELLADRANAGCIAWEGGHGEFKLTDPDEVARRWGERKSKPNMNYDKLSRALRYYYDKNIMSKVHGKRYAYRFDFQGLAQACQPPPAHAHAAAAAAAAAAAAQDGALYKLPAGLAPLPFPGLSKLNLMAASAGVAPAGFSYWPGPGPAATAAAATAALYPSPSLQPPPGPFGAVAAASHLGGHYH
# Method in brief: (§1)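 Pools of DNA-barcoded human transcription factors, expressed in yeast as GST fusions on glutathione beads and combined with a tag-only sample, were incubated with 200 nmole of a 16-mer random double-stranded DNA library. Incubation took 30 min at room temperature in Tris/NaCl/DTT/glycerol buffer and was followed by washing, 0.1% formaldehyde crosslinking, proximity ligation (BsaI/T4 ligase, 1 h, 37 °C), PCR amplification and sequencing on an Illumina NextSeq500. Binding signal is the ratio of a hexamer's read frequency for a factor to its frequency for the tag-only sample.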
# ETV5 = ETV5 (Homo sapiens, UniProt P41161 1-510); conditions: protein: recombinant; tags: N-terminal GST; dsDNA, one strand shown
# Chain of ETV5 (P41161 whole entry): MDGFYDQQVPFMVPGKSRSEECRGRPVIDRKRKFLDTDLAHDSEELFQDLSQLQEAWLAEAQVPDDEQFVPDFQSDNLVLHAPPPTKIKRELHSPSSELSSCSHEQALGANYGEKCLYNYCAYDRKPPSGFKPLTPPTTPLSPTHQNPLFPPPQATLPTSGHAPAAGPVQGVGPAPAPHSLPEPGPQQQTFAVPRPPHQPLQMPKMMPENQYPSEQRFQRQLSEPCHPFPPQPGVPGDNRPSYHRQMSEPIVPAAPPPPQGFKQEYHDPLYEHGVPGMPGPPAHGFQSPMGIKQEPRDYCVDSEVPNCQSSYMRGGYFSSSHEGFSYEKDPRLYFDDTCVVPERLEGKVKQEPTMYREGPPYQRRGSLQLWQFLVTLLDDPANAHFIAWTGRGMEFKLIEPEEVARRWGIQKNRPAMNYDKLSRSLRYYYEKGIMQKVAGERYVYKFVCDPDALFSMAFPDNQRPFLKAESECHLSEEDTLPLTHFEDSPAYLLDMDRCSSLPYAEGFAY
# Method in brief: as §1
# HSF1 = HSF1 (Homo sapiens, UniProt Q00613 1-529); conditions: protein: recombinant; tags: N-terminal GST; chain copies: 3; dsDNA, one strand shown
# Chain of HSF1 (Q00613 whole entry): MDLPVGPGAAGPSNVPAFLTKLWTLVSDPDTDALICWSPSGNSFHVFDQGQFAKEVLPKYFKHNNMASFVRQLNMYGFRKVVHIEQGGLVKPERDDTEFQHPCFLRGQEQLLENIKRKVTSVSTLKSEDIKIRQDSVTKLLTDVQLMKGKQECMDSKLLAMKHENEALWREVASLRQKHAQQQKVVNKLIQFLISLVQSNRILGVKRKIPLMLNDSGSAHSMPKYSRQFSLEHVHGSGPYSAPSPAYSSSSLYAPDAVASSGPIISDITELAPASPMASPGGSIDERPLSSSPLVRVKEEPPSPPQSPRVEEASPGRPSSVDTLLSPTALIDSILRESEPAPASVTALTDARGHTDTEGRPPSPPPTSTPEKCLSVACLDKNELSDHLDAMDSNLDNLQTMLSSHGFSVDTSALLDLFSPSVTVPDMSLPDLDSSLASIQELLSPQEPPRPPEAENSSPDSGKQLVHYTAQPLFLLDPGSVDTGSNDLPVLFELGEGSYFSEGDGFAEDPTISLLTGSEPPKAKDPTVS
# Method in brief: as §1
# SPIC = target: T2, SPIC (Homo sapiens, UniProt Q8N5J4 1-248); conditions: protein: recombinant; tags: N-terminal GST; dsDNA, one strand shown
# T2 sequence: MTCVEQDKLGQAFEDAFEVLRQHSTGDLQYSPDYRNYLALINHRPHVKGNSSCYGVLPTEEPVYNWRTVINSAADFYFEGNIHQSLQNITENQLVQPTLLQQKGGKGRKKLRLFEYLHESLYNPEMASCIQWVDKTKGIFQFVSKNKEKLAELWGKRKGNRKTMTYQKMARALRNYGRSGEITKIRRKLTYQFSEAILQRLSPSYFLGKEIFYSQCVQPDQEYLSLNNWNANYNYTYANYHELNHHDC
# Method in brief: as §1
# ELF4 = ELF4 (Homo sapiens, UniProt Q99607 1-663); conditions: protein: recombinant; tags: N-terminal GST; dsDNA, one strand shown
# Chain of ELF4 (Q99607 whole entry): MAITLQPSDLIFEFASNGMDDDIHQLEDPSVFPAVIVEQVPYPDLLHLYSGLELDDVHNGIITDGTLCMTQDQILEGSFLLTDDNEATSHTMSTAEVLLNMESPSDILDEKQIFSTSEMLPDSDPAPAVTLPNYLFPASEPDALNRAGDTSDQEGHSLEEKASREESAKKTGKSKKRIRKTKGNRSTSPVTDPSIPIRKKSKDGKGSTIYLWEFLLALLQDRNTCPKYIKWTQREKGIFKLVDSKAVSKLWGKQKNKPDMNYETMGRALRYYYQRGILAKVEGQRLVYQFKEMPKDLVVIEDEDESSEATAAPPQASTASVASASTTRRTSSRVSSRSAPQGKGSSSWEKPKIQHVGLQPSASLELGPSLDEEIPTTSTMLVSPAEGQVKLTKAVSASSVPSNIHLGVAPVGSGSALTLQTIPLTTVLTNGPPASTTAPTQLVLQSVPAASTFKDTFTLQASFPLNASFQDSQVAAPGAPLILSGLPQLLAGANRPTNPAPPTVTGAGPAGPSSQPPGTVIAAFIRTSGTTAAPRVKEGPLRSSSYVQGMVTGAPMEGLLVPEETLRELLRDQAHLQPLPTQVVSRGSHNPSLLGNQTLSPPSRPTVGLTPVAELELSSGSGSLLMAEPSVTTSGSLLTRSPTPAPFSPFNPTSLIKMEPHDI
# Method in brief: as §1
# ELK4 = target: T3, ELK4 (Homo sapiens, UniProt P28324-2 1-405); conditions: protein: recombinant; tags: N-terminal GST; dsDNA, one strand shown
# T3 sequence: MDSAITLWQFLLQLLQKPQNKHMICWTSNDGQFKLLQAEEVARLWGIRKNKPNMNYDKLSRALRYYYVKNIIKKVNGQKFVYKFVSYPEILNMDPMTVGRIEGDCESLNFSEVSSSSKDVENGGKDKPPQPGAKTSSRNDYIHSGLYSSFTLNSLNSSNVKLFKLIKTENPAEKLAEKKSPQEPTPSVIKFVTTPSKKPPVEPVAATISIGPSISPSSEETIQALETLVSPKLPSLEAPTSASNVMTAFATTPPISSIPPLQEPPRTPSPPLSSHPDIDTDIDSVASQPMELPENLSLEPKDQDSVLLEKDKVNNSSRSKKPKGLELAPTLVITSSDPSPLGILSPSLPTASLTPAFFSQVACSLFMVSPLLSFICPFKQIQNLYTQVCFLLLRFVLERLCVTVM
# Method in brief: as §1
# ETV2 = target: T4, ETV2 (Homo sapiens, UniProt O00321 1-342); conditions: protein: recombinant; tags: N-terminal GST; dsDNA, one strand shown
# T4 sequence: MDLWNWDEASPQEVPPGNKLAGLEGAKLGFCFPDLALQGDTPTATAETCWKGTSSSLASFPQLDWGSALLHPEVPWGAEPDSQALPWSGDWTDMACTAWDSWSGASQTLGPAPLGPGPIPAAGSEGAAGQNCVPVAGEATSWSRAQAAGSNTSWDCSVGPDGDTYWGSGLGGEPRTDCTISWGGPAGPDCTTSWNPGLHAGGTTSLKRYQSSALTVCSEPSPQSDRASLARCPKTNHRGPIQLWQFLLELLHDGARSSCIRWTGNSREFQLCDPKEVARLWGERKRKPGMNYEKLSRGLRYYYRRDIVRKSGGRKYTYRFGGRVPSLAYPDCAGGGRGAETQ
# Method in brief: as §1
# ELF3 = target: T5, ELF3 (Homo sapiens, UniProt P78545 1-371); conditions: protein: recombinant; tags: N-terminal GST; dsDNA, one strand shown
# T5 sequence: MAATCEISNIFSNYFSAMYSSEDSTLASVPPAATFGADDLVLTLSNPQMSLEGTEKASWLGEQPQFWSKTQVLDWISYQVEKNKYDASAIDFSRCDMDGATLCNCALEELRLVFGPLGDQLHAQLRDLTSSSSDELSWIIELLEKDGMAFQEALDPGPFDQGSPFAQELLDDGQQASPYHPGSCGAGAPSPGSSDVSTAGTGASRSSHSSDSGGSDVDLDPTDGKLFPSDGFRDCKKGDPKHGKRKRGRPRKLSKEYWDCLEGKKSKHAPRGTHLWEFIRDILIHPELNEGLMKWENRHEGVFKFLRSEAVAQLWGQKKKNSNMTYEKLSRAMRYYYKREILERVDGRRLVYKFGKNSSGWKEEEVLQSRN
# Method in brief: as §1
# CRX = CRX (Homo sapiens, UniProt O43186 1-299); conditions: protein: recombinant; tags: N-terminal GST; dsDNA, one strand shown
# Chain of CRX (O43186 whole entry): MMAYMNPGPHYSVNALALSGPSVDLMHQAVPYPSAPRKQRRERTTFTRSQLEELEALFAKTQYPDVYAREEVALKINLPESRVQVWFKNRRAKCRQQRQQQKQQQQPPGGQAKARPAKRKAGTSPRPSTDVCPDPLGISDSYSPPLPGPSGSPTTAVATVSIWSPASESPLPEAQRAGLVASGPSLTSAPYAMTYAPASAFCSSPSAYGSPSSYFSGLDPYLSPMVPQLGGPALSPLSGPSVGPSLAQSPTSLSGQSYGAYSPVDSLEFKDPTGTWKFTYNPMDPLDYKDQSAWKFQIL
# Method in brief: as §1
# ETV1 = ETV1 (Homo sapiens, UniProt P50549 1-477); conditions: protein: recombinant; tags: N-terminal GST; dsDNA, one strand shown
# Chain of ETV1 (P50549 whole entry): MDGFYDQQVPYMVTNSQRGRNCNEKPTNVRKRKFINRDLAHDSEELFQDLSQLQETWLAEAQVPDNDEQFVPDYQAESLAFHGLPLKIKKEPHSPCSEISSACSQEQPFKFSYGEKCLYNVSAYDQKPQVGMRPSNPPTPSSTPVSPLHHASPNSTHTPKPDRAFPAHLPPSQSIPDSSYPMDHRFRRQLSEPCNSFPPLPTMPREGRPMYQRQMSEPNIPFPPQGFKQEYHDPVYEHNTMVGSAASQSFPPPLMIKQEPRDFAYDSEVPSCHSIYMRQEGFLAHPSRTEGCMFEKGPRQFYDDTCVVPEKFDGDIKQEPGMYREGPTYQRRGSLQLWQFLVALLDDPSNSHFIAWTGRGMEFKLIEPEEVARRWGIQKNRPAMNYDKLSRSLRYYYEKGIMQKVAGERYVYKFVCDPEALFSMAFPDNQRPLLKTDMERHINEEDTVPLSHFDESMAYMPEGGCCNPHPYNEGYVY
# Method in brief: as §1
# ERF = target: T6, ERF (Homo sapiens, UniProt P50548 1-548); conditions: protein: recombinant; tags: N-terminal GST; dsDNA, one strand shown
# T6 sequence: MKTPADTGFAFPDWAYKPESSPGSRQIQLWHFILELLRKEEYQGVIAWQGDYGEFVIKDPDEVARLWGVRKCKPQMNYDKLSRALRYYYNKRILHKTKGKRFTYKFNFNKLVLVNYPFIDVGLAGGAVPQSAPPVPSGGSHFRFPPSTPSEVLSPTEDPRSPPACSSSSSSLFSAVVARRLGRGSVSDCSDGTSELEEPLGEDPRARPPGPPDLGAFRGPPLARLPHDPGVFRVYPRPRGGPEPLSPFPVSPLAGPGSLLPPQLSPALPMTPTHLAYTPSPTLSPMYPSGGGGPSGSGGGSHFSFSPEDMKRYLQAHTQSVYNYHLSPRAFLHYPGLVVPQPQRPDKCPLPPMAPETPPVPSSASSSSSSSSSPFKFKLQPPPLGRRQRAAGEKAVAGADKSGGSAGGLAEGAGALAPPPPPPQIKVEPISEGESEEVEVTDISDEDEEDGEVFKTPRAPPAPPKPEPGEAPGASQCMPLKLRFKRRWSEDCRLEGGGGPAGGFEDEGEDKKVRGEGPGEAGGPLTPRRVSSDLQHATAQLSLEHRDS
# Method in brief: as §1
# ETV3L = target: T7, ETV3L (Homo sapiens, UniProt Q6ZN32 1-361); conditions: protein: recombinant; tags: N-terminal GST; dsDNA, one strand shown
# T7 sequence: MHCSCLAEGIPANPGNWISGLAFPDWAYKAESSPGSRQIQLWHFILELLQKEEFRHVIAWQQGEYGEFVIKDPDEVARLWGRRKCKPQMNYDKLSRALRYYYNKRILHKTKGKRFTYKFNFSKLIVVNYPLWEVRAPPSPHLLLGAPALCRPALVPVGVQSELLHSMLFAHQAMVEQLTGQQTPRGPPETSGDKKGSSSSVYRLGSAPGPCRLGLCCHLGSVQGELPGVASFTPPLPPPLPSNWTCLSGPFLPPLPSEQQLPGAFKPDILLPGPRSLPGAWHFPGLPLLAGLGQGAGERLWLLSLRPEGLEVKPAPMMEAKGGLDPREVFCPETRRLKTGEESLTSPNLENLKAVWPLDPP
# Method in brief: as §1
# ETS2 = target: T8, ETS2 (Homo sapiens, UniProt P15036 1-469); conditions: protein: recombinant; tags: N-terminal GST; dsDNA, one strand shown
# T8 sequence: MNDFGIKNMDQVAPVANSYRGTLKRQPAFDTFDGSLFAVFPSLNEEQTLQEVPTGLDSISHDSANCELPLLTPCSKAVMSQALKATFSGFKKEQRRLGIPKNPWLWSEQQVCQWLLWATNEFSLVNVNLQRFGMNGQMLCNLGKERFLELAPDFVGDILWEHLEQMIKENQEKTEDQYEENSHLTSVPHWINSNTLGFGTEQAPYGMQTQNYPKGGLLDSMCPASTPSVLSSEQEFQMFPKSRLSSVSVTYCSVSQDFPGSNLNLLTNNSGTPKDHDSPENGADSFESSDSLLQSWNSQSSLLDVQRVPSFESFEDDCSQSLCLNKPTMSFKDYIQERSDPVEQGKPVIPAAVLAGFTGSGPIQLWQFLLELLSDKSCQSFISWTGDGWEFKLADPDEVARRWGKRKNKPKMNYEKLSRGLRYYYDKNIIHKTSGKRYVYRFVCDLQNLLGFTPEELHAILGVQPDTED
# Method in brief: as §1
# SPDEF = target: T9, SPDEF (Homo sapiens, UniProt O95238 1-335); conditions: protein: recombinant; tags: N-terminal GST; dsDNA, one strand shown
# T9 sequence: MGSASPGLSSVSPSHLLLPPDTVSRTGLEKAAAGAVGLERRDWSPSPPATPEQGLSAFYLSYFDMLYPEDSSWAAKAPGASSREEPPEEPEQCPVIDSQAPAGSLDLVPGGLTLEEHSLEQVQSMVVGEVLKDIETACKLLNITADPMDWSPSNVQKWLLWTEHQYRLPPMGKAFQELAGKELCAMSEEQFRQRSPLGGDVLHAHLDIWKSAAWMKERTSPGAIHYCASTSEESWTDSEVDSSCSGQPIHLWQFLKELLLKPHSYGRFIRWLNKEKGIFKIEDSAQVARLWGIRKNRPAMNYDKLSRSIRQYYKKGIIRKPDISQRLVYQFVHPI
# Method in brief: as §1
# ETV7 = target: T10, ETV7 (Homo sapiens, UniProt Q9Y603 1-341); conditions: protein: recombinant; tags: N-terminal GST; dsDNA, one strand shown
# T10 sequence: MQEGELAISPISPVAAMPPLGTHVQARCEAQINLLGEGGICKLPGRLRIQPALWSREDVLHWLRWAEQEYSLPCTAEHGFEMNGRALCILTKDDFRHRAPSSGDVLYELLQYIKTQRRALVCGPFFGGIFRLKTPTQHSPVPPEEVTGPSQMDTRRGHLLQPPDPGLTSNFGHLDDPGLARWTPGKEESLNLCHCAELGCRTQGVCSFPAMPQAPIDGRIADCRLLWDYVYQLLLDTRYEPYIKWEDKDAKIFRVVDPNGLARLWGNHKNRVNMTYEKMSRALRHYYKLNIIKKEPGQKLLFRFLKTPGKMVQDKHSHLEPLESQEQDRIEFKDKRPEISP
# Method in brief: as §1
# ELF5 = target: T11, ELF5 (Homo sapiens, UniProt Q9UKW6-2 1-255); conditions: protein: recombinant; tags: N-terminal GST; dsDNA, one strand shown
# T11 sequence: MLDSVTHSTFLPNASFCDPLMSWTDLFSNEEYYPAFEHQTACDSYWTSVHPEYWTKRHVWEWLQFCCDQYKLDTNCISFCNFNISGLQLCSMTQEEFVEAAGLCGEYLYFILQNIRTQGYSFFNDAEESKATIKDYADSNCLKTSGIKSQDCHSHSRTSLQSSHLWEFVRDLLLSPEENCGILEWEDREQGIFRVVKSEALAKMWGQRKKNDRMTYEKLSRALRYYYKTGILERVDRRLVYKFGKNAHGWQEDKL
# Method in brief: as §1
# ETV3 = target: T12, ETV3 (Homo sapiens, UniProt P41162-2 1-143); conditions: protein: recombinant; tags: N-terminal GST; dsDNA, one strand shown
# T12 sequence: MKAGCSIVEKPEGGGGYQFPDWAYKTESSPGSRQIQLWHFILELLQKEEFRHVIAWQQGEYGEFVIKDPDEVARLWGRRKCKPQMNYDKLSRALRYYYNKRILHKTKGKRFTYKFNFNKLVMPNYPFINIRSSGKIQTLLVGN
# Method in brief: as §1
# ETV6 = ETV6 (Homo sapiens, UniProt P41212 1-452); conditions: protein: recombinant; tags: N-terminal GST; dsDNA, one strand shown
# Chain of ETV6 (P41212 whole entry): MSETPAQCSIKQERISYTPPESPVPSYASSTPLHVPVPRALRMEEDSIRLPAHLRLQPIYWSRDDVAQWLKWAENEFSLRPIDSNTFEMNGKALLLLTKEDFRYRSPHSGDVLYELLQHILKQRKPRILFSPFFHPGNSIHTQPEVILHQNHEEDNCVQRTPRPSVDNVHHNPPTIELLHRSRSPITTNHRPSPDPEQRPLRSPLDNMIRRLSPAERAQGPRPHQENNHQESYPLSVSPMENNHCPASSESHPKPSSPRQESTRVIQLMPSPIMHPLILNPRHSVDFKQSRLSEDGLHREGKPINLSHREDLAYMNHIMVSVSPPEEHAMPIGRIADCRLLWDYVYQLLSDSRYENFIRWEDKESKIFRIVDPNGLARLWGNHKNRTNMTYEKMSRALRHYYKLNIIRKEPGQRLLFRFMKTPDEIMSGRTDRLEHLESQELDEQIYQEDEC
# Method in brief: as §1
sequence,measurement,setting,value
AAATTG,binding signal,FEV,"1.22 fold enrichment (6-mer frequency, TF over GST control)"
same,binding signal,ETV5,"1.26 fold enrichment (6-mer frequency, TF over GST control)"
same,binding signal,HSF1,"1.16 fold enrichment (6-mer frequency, TF over GST control)"
same,binding signal,SPIC,"1.16 fold enrichment (6-mer frequency, TF over GST control)"
same,binding signal,ELF4,"1.27 fold enrichment (6-mer frequency, TF over GST control)"
same,binding signal,ELK4,"1.2 fold enrichment (6-mer frequency, TF over GST control)"
same,binding signal,ETV2,"1.21 fold enrichment (6-mer frequency, TF over GST control)"
same,binding signal,ELF3,"1.33 fold enrichment (6-mer frequency, TF over GST control)"
same,binding signal,CRX,"1.05 fold enrichment (6-mer frequency, TF over GST control)"
same,binding signal,ETV1,"1.21 fold enrichment (6-mer frequency, TF over GST control)"
same,binding signal,ERF,"1.3 fold enrichment (6-mer frequency, TF over GST control)"
same,binding signal,ETV3L,"1.29 fold enrichment (6-mer frequency, TF over GST control)"
same,binding signal,ETS2,"1.22 fold enrichment (6-mer frequency, TF over GST control)"
same,binding signal,SPDEF,"1.19 fold enrichment (6-mer frequency, TF over GST control)"
same,binding signal,ETV7,"1.25 fold enrichment (6-mer frequency, TF over GST control)"
same,binding signal,ELF5,"1.22 fold enrichment (6-mer frequency, TF over GST control)"
same,binding signal,ETV3,"1.28 fold enrichment (6-mer frequency, TF over GST control)"
same,binding signal,ETV6,"1.34 fold enrichment (6-mer frequency, TF over GST control)"
